Assay outcomes from PubChem BioAssay.
Most compounds without a hit are left out; they make up all but 9.4% or so of the library.
IMPase cell inh: qHTS Assay for Identifying the Cell-Membrane Permeable IMPase Inhibitors | Inositol monophosphatase 1 (Rattus norvegicus), P97697 | CHO-M1 cells, IP1 accumulation, HTRF TR-FRET ratio | inhibition (IP1 accumulation), % at 46.1 µM | 120,000 tested, under 10 active | AID 901, 2007; active means well fitted curve in the direction sought with a large enough effect in the signal ratio, not every such curve was filed as active; inconclusive means small, poorly fitted or top-dose-only effect, or a change in a side signal; inactive means no such curve, though single readings can be large or run the other way; the % refers to the signal ratio;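 further: cells stimulated with carbachol in lithium chloride buffer; plate controls were DMSO basal wells for no effect and reference inhibitor wells for full effect; higher means more IMPase inhibition seen as more IP1 and lower FRET ratio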
Target sequence (P97697 whole entry, looked up): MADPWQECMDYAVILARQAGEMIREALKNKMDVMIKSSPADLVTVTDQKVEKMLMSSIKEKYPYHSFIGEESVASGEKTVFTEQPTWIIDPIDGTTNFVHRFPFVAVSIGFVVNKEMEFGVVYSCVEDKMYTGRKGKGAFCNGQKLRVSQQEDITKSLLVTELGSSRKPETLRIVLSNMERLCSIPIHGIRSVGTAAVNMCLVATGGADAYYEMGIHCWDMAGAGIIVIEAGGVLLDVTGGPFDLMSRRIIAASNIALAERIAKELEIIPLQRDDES
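CHO-M1 cells (CHO stably expressing M1 receptor), compound up to 46 uM final, stimulated with carbachol (50 uM as added) in buffer with 50mM LiCl, pH 7.4, 30 min at 37C. Cytosolic IP1 read by TR-FRET; AC50 from Hill fits.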
HPGD inh: qHTS Assay for Inhibitors of HPGD (15-Hydroxyprostaglandin Dehydrogenase); actives 4.3% (n = 150,000); Potency, µM, for the others: top-dose activity change, negative = inhibition, hits mostly inhibitors; 15-hydroxyprostaglandin dehydrogenase [NAD(+)] (Homo sapiens), P15428; purified HPGD, NADH fluorescence kinetic, PGE2 substrate; active means well fitted inhibition curve with a large enough effect, not every such curve was filed as active; inconclusive means small, poorly fitted or top-dose-only effect, or another doubt; inactive means no such curve, though single readings can be large or run the other way; further: potency means the concentration at half of the fitted maximal effect; on the % scale 0 is the no-effect control and ±100 the full control effect
Target sequence (P15428 whole entry, looked up): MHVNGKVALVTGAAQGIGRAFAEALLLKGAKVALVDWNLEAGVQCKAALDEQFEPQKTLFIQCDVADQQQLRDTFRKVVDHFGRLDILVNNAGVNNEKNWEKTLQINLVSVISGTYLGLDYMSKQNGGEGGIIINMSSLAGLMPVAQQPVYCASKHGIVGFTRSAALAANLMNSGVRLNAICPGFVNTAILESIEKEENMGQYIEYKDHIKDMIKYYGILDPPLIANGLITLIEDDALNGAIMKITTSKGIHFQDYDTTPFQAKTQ
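20 nM HPGD preincubated 15 min at room temperature with compound in 50 mM Tris-HCl pH 8, 0.01% Tween 20. Started with 1 mM NAD+ and 30 uM prostaglandin E2; NADH fluorescence (360/450 nm) read 5 times over 30-s intervals, last minus first.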
HTT aggregate: qHTS Multiplex Assay to Identify Dual Action Probes in a Cell Model of Huntington: Aggregate Formation (GFP); Potency, µM (titrated, usually from 46.1 µM), inactives show at the top dose activity change, negative = inhibition, actives largely listed as inhibitors; actives 1.1% (n = 220,000); PC12 HttQ103-GFP aggregates, Acumen cytometry, 40 h; further: potency means the concentration at half of the fitted maximal effect; on the % scale 0 is the no-effect control and ±100 the full control effect; nearly all actives have a fitted effect of over 60% in size
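Ecdysone-promoter PC12 model expressing HTT exon 1 Q103 fused to GFP, induced by tebufenozide at 100 nM final. Compounds titrated; aggregates sized 1–25 µm scored on a 488 nm laser cytometer.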
IMPase Li cell: qHTS Assay for Identifying the Cell-Membrane Permeable IMPase Inhibitors: Potentiation with Lithium; CHO-M1 cells, IP1 TR-FRET (IP-One), carbachol + lithium; Potency, µM (doses to about 59.4 µM), for the others: top-dose activity, negative = IMPase inhibition, actives largely listed as inhibitors; actives 0.35% (n = 210,000); AID 1457, 2008;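 further: IP1 builds up when IMPase is blocked and the TR-FRET signal falls; potency means the concentration at half of the fitted maximal effect; plate controls were basal vehicle for no effect and high inhibitor control for full effect; nearly all actives have a fitted effect of over 50% in size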
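CHO cells stably expressing M1 receptor (2000/well) were cultured 16–30 h, then exposed to compounds with a small lithium addition for 30 min at 37C. IP1 was measured by TR-FRET competition; AC50 from Hill fits.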
ALDH1A1 inh: qHTS Assay for Inhibitors of Aldehyde Dehydrogenase 1 (ALDH1A1). Aldehyde dehydrogenase 1A1 (Homo sapiens), P00352. Purified ALDH1A1, NADH fluorescence, propionaldehyde substrate. Potency, µM (titrated, usually from 75.3 µM), without a hit: at the highest dose activity, negative = inhibition, actives largely listed as inhibitors. actives 7.3% (n = 220,000). AID 1030, 2008; active means well fitted inhibition curve with a large enough effect, not every such curve was filed as active; inconclusive means small, poorly fitted or top-dose-only effect, or another doubt; inactive means no such curve, though single readings can be large or run the other way;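 further: potency means the concentration at half of the fitted maximal effect; plate controls were no enzyme wells and a reference inhibitor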
HTT cytoprotect: qHTS Multiplex Assay to Identify Dual Action Probes in a Cell Model of Huntington: Cytoprotection (ATP); PC12 HTT-Q103 induced, cytoprotection, ATP luminescence, 40 h; Potency, µM (doses to about 56.4 µM), for the others: cytoprotection (ATP increase), hits mostly activators; actives 0.14% (n = 230,000); further: potency means the concentration at half of the fitted maximal effect; % of control where 0% means no effect; nearly all actives have a fitted effect of over 45% in size
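Huntington model: PC12 line, ecdysone-inducible HTTQ103 exon1–GFP, tebufenozide 100 nM. Test articles in a dose series. Endpoint luminescence from cellular ATP.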
* = called active by the depositor; ? = inconclusive; . = no result shown; [ ] = dose if it differs, or a comment. Unless noted, the call rests on the fitted dose curve; in most records, active means well fitted curve in the direction sought with a large enough effect; inconclusive means small, poorly fitted or top-dose-only effect, or another doubt; inactive means no such curve, though single readings can be large; an effect the other way counts as inactive or inconclusive.

SMILES	IMPase cell inh	HPGD inh	HTT aggregate	IMPase Li cell	ALDH1A1 inh	HTT cytoprotect
COc1ccc(Nc2cc(C)nc3nc(C)nn23)cc1Cl	5	-27%	3%	8%[38.3 µM]	4%	-3%
O=C(/C(C=Nc1cc2c(oc1=O)CCCC2=O)=C(\O)c1ccccc1)c1ccccc1	.	.	-16%[9.22 µM]	3%	?	-39%
CCn1c(SCC(=O)Nc2ccc(OC)cc2)nc2nc3c(cc2c1=O)COC(C)(C)C3	.	.	4%[9.22 µM]	.	2µM*	-11%[10 µM]
COc1ncc2nc(-c3ccc(F)cc3)c(=O)n(CCC#N)c2n1	.	?	.	-7%	?	-9%
COc1cc(OC)cc(C(=O)NC(=S)Nc2ccc(N3CCCC3)cc2)c1	.	-11%	22%	8%	11µM*	19%[10 µM]
COc1ccc(NC(=O)C2(c3ccc(NC(=O)c4ccc(C)cc4)cc3)CCCC2)cc1	-2	?	14%	-1%[38.3 µM]	-8%	-16%
O=C(O)/C=C/C(=O)Nc1ccc(NC(=O)c2ccccc2)c(Cl)c1	.	.	17%	0%	2.2µM*	-33%
COc1ccc(/C=N/N=C2\SC(CC(=O)O)C(=O)N2c2ccccc2)cc1 (stereo not drawn)	.	-14%	-2%	7%	20µM*	19%[10 µM]
CCOC(=O)CN1C(=O)C(O)(CC(=O)c2ccc3c(c2)CCCC3)c2ccccc21 (stereo not drawn)	-12	-4%	-6%	-1%	10µM*	9%[1.9 µM]
O=C(O)c1cc(=O)[nH]c(=S)[nH]1	.	-4%	.	-2%	-2%[13.5 µM]	-4%[10 µM]
O=C(N/N=C/c1ccc(N2CCCCC2)o1)c1ccccc1	.	16µM*	11%	10%	25µM*	-1%[10 µM]
O=C(O)c1cc(NS(=O)(=O)c2ccc(N3CCOCC3)c([N+](=O)[O-])c2)cc(C(=O)O)c1	0	-3%	14%	-4%	7%	19%[10 µM]
CCCCNC(=S)NC(=O)c1ccc(Cl)cc1Cl	6	-17%	-7%	28%[38.3 µM]	25µM*	-37%
COc1cccc(Cn2c(=O)c(-c3ccccc3)nc3cncnc32)c1	.	.	.	6%	?	7%
COc1ccc(S(=O)(=O)NCC2CCCN(C(=O)C=C(C)C)C2)cc1 (stereo not drawn)	.	.	7%[9.22 µM]	4%	4.5µM*	34%[10 µM]
Cc1ccccc1OCC(O)Cn1c(Br)nc2c1c(=O)[nH]c(=O)n2C (stereo not drawn)	.	.	0%	6%	-14%	-20%
Oc1ccc(Br)cc1-c1nc2cnccn2c1NC1CCCC1	0	-2%	20µM*	26%[38.3 µM]	?	15%
N=C(N)c1ccc(/C=C\c2ccc(C(=N)N)cc2)cc1	.	?	.	5%	?	14%[10 µM]
CC(Oc1ccccc1)C(=O)NNC(=O)c1ccccn1 (stereo not drawn)	.	0%	-28%	0%	12%	4%[10 µM]
CCSC1=N/C(=C\c2ccc(OC)cc2)C(=O)N1	.	?	-10%	27%	9.5µM*	17%[0.074 µM]
N#CCCN(Cc1ccccc1)C(=S)NC(=O)c1ccccc1	0	-25%	-1%	-14%	14µM*	2%[10 µM]
Cc1cc(NC(=O)CSc2nnnn2-c2ccc(C)c(C)c2)no1	.	.	8%[9.22 µM]	5%	?	3%[10 µM]
CCOc1ccccc1-n1cnc2cc(C(=O)NCc3ccco3)ccc21	4	16µM*	?	2%[38.3 µM]	-16%	-12%
CCc1cc2c(nc1CC)CCN(CC/C(C)=N/O[C@@H](C)CN1CCCc3nc(C)c(C)cc31)C2	.	.	.	.	?	-1%[10 µM]
CCOC(=O)C1CCCN(S(=O)(=O)c2ccccc2)C1 (stereo not drawn)	2	0%	4%	18%[38.3 µM]	-7%	-8%
SMILES	IMPase cell inh	HPGD inh	HTT aggregate	IMPase Li cell	ALDH1A1 inh	HTT cytoprotect
O=C(CSc1nnc(Cc2cccs2)n1Cc1ccco1)Nc1ccc(Br)cc1	17	?	-13%	48%[38.3 µM]	20µM*	-7%
COc1ccc(C2CC(c3ccccc3)Nc3nc(NS(C)(=O)=O)nn32)cc1 (stereo not drawn)	.	.	7%[9.22 µM]	.	.	17%[10 µM]
O=C1CN(C(=O)c2ccc(Br)o2)C(c2ccccc2)c2cc(Br)ccc2N1 (stereo not drawn)	14	-16%	8%	10%[38.3 µM]	22µM*	18%
CCC(=O)N1CCc2cc(S(=O)(=O)NCCCN3CCN(Cc4ccccc4)CC3)ccc21	?	-18%	-25%	81%[38.3 µM]	18µM*	-2%
Cc1ccc(S(=O)(=O)OCC2CN3C(CCC(C)C3c3ccc(Br)cc3)C(=O)O2)cc1 (stereo not drawn)	.	.	.	.	?	-5%[10 µM]
COc1ccc(NC(=O)C2CC2)cc1-n1cnnn1	0	14µM*	-11%[9.22 µM]	-3%[38.3 µM]	-6%	-17%[10 µM]
O=C(CCC(=O)N1CCN(C(=O)c2ccco2)CC1)c1ccc(F)cc1	.	.	2%	-5%	0%	?
COc1ccc(S(=O)(=O)Nc2cc(C(=O)NCCCN3CCOCC3)ccc2N2CCOCC2)cc1	.	.	4%	0%	?	-34%
CCc1ccc(C(=O)CC2(O)C(=O)N(Cc3ccc(C)cc3)c3ccccc32)cc1 (stereo not drawn)	4	.	.	.	.	.
COc1ccc(C(=O)[C@H](Br)[C@H](Br)C(=O)O)cc1	.	-13%	.	9%	0.28µM*	-18%[10 µM]
CCOC(=O)C1=C(N)N(c2cc(S(=O)(=O)N3CCOCC3)ccc2Cl)C(=O)C1	.	.	-7%	-1%	14µM*	-23%
O=S(=O)(c1cnc[nH]1)N1CCc2ccccc21	17	-1%	-3%	16%[38.3 µM]	20µM*	13%
Fc1ccc(Nc2nc3ccccc3s2)cc1	.	.	-7%	15%	1%	-8%[10 µM]
CN(C1CCCCC1)S(=O)(=O)c1ccc2c(c1)c(=O)c(C(=O)NCCCN1CCCC1)cn2C	4	-5%	7%	-24%[38.3 µM]	5%	-14%
COc1ccccc1NC(=O)CC1Sc2ccc(C(F)(F)F)cc2NC1=O (stereo not drawn)	1	.	.	.	.	.
CCOc1ccc(N(C(C)C(=O)NCCSc2ccc(Cl)cc2)S(C)(=O)=O)cc1 (stereo not drawn)	0	.	.	.	.	.
COc1ccc(-c2cc(C3CCN(c4cc(Cl)nc(N)n4)CC3)[nH]n2)cc1	10	-15%	13µM*	8%[38.3 µM]	0%	-96%
OCCCn1c(-c2ccccc2)nc(=S)c2c1CCCC2	-21	-18%	.	?	2%	2.8µM*
Cc1cccc(C(=O)Nc2cc3c(cc2N2CCCCC2)n(C)c(=O)n3C)c1	6	.	.	.	.	.
